Measurements taken from PubChem BioAssay (Tox21).
Results filed as inconclusive are left out. Active and inactive are the calls of the source. Unless noted, the call rests on the fitted dose curve.

How the values were obtained:
[1] = Nuclear factor erythroid 2-related factor 2/antioxidant responsive element (Nrf2/ARE) small molecule agonists: qHTS cell viability counter screen in human keratinocytes (AID 1919968; active means well fitted curve in the direction sought with a large enough effect in the repeat runs; an effect the other way counts as inactive or inconclusive; further: nearly all actives have a fitted effect of over 55% in size)
Procedure, shortened: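 HaCaT ARE reporter line, 1,500 cells/well; 5 h settle, 37 C/5% CO2; cpd in DMSO pinned; 23 h exposure; CellTiter-Fluor, 1 h; fluorescence.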

[2] = molecular target: Gonadotropin-releasing hormone receptor (Homo sapiens) (UniProt P30968); assay: Human gonadotropin-releasing hormone receptor (GnRHR) small molecule agonists, calcium flux assay in GnRHR-HEK293 cells (AID 1920063); further: nearly all actives have a fitted effect of over 35% in size
Procedure, shortened: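 GnRHR-HEK293, 1500 cells/well, 18 h 37 C/5% CO2; Ca dye 1 h 37 C; cpd pinned (DMSO), agonist mode; kinetic FL 480/540, 3 min, 1 s reads; 15 conc, n=3.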

[3] = molecular target: KiSS-1 receptor (Homo sapiens) (UniProt Q969F8); assay: Human kisspeptin (KISS1R) small molecule agonists, calcium flux assay in KISS1R-HEK293 cells (AID 1920064; active means well fitted curve in the direction sought with a large enough effect in the repeat runs; an effect the other way counts as inactive or inconclusive)
Procedure, shortened: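 Stable human KISS1R HEK293 line; 18 h plating, 37 C/5% CO2; calcium dye 1 h 37 C; compound pin transfer; kinetic fluorescence Ex/Em 480/540, 3 min.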

[4] = G protein-coupled receptor (GPCR) small molecule agonists, calcium flux assay: HEK293 wild type cell line counter screen (AID 1920065)
Procedure, shortened: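 Kinetic fluorescence at Ex/Em 480/540, recorded every second over 3 min, served as the read-out after compound addition. Each compound was tested at 15 concentrations in triplicate on cells pre-loaded with calcium dye for 1 h.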

[5] = p53 small molecule agonists, cell-based qHTS assay with rat liver microsomes (AID 1963578)
Procedure, shortened: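 Fluorescence from a beta-lactamase reporter under a p53 response element was measured after cells had been incubated 16 h at 37 C with test compound and rat liver microsomes plus NADPH (0.5 mg/mL final each).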

[6] = p53 small molecule agonists, cell-based qHTS assay with human liver microsomes: qHTS cell viability counter screen (AID 1963579); further: nearly all actives have a fitted effect of over 45% in size; further: potency means the concentration at half of the fitted maximal effect
Procedure, shortened: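 Seed p53RE-bla cells at 4,000 per well; incubate 5 h at 37 C; add compound, human liver microsomes and NADPH; incubate 16 h at 37 C; add CellTiter-Glo; after 30 min at room temperature, read luminescence.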

[7] = p53 small molecule agonists, cell-based qHTS assay with rat liver microsomes: qHTS cell viability counter screen (AID 1963580); further: nearly all actives have a fitted effect of over 45% in size
Procedure, shortened: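 In HCT-116 cells carrying a p53 response element-bla reporter, compounds were metabolically activated in situ by rat liver microsomes with NADPH over 16 h. Cell ATP content then served as the cytotoxicity measure.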

[8] = p53 small molecule agonists, cell-based qHTS assay: qHTS cell viability counter screen (AID 1963581); further: nearly all actives have a fitted effect of over 45% in size
Procedure, shortened: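 HCT-116 p53RE-bla cells, 4,000/well, plated 5 h before compound pin transfer; 16 h at 37 C; bla substrate 2 h RT; then CellTiter-Glo, 30 min RT, luminescence.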

[9] = p53 small molecule agonists, cell-based qHTS assay (AID 1963582; active means well fitted activation curve with a large enough effect in the signal ratio in the repeat runs, not every such curve was filed as active; the % refers to the signal ratio)
Procedure, shortened: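 Reporter line: p53RE-bla. Pre-incubation 5 h, 37 C, 5% CO2; compound (DMSO, pin tool) 16 h, 37 C; B/G FRET substrate 2 h RT; fluorescence intensity read.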

[10] = molecular target: 5-hydroxytryptamine receptor 2A (Homo sapiens) (UniProt P28223); assay: 5-hydroxytryptamine receptor 2A (HTR2A) small molecule agonists, cell-based qHTS assay (AID 1963587); further: nearly all actives have a fitted effect of over 30% in size
Procedure, shortened: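 HTR2A-CHO cells, plated 18 h at 37 C/5% CO2, dye-loaded 1 h at 37 C; compounds in DMSO added by pin tool (agonist mode). Intracellular calcium flux read as kinetic fluorescence on FDSS over 2 min at 1 s intervals.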

[11] = molecular target: Muscarinic acetylcholine receptor M1 (Homo sapiens) (UniProt P11229); assay: Cholinergic receptor muscarinic 1 (CHRM1) small molecule antagonists, cell-based qHTS assay (AID 1963588); further: nearly all actives have a fitted effect of over 40% in size
Procedure, shortened: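 CHRM1-CHO calcium-flux assay, antagonist mode. Cells were seeded 18 h, dye-loaded 1 h at 37 C and given compound for 5 min at RT, then acetylcholine was added at 50nM. FDSS fluorescence was read 3 min; 15 concentrations, three runs.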

[12] = molecular target: Muscarinic acetylcholine receptor M1 (Homo sapiens) (UniProt P11229); assay: Cholinergic receptor muscarinic 1 (CHRM1) small molecule agonists, cell-based qHTS assay (AID 1963589); further: nearly all actives have a fitted effect of over 35% in size
Procedure, shortened: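 Human M1 in stable CHO line; 18 h plating, 1 h dye load 37 C; cpd added (agonist mode); Ca2+ fluorescence kinetic read, 1 s intervals; 15 conc, 3 runs.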

[13] = cAMP Responsive Elements (CRE) small molecule agonists, cell-based qHTS assay (AID 1963590)
Procedure, shortened: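 HEK 293T CRE-bla, 2,000 cells/well, 18 h preincubation 37 C/5% CO2; cpds (DMSO) pinned, 3 h; LiveBLAzer B/G FRET substrate, 2 h RT.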

[14] = cAMP Responsive Elements (CRE) small molecule antagonists, cell-based qHTS assay (AID 1963591; active means well fitted inhibition curve with a large enough effect in the signal ratio in the repeat runs, not every such curve was filed as active; the % refers to the signal ratio)
Procedure, shortened: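 Beta-lactamase reporter read by FRET substrate (LiveBLAzer B/G) after 2 h at room temperature. CRE-bla HEK293T cells had received compound plus 0.25 uM (final) NKH477 for 3 h at 37 °C.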

[15] = molecular target: Beta-2 adrenergic receptor (Homo sapiens) (UniProt P07550); assay: Adrenergic beta2 receptor (ADRB2) small molecule antagonists, cell-based qHTS assay (AID 1963592); further: series mostly up to about 92 µM; nearly all actives have a fitted effect of over 50% in size
Procedure, shortened: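 Cells (CHO, stable ADRB2 overexpression) incubated 18-20hr at 37C; compounds added from DMSO; agonist mix (1nM isoproterenol, 100uM IBMX, 25uM Ro-20-1724) added; 0.5hr RT; d2-cAMP and anti-cAMP-cryptate added; 1hr RT; 665/615 nm read.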

[16] = molecular target: D(2) dopamine receptor (Homo sapiens) (UniProt P14416); assay: Dopamine D2 receptor (DRD2) small molecule agonists, cell-based qHTS assay (AID 1963594); further: nearly all actives have a fitted effect of over 35% in size
Procedure, shortened: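 HEK293 cells stably expressing DRD2 were cultured 24 h at 37 C, then given Ro20-1724 (0.1 mM final) and compounds for 10 min at room temperature. NKH477 (200nM) was then added for 30 min. cAMP was read by HTRF.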

[17] = molecular target: D(2) dopamine receptor (Homo sapiens) (UniProt P14416); assay: Dopamine D2 receptor (DRD2) small molecule antagonists, cell-based qHTS assay (AID 1963595; active means well fitted inhibition curve with a large enough effect in the signal ratio in the repeat runs, with a control signal flat; the % refers to the signal ratio)
Procedure, shortened: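 Antagonist mode in DRD2-HEK293 cells: after compound addition with 0.1 mM Ro20-1724, cells received quinpirole (12 nM) and NKH477 (200 nM) for 30 min at room temperature; HTRF cAMP read after 1 h detection.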

[18] = p53 small molecule agonists, cell-based qHTS assay with human liver microsomes (AID 1963577)
Procedure, shortened: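 Cells carrying a p53-responsive bla reporter were rested 5 h (37 C, 5% CO2) before compound transfer. Human liver microsomes plus NADPH, 0.5 mg/mL final apiece, supplied metabolism during the 16 h 37 C exposure.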

[19] = molecular target: Beta-2 adrenergic receptor (Homo sapiens) (UniProt P07550); assay: Adrenergic beta2 receptor (ADRB2) small molecule agonists, cell-based qHTS assay (AID 1963593);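 further: CHO cells stably overexpressing human ADRB2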
Procedure, shortened: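 CHO cells stably over-expressing ADRB2 were plated overnight at 37C, then dosed with compounds plus a stimulation mix containing 100uM IBMX and 25uM Ro-20-1724 for 0.5hr at room temperature. cAMP was measured by HTRF competition, 1hr.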

[20] = molecular target: 5-hydroxytryptamine receptor 2A (Homo sapiens) (UniProt P28223); assay: 5-hydroxytryptamine receptor 2A (HTR2A) small molecule antagonists, cell-based qHTS assay (AID 1963586); further: nearly all actives have a fitted effect of over 45% in size; further: potency means the concentration at half of the fitted maximal effect
Procedure, shortened: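 Antagonist-mode intracellular calcium assay: DOI (4 nM) added after 5 min compound pre-incubation at room temperature to dye-loaded HTR2A-CHO cells. Fluorescence followed for 3 min, sampled every second.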

Measured: Potency

Chain of Beta-2 adrenergic receptor (Homo sapiens) (P07550 whole entry, looked up): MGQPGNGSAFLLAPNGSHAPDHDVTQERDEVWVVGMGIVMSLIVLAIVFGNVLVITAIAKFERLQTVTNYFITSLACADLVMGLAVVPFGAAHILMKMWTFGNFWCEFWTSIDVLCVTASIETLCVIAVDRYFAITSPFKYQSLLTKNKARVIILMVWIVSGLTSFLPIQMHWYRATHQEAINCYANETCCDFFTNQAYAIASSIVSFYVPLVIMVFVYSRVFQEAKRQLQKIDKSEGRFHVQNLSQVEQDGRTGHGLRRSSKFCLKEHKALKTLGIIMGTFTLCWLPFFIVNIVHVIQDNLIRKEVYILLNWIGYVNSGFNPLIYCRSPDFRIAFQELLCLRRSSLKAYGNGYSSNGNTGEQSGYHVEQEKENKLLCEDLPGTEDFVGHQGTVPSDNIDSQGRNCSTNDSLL
Chain of D(2) dopamine receptor (Homo sapiens) (P14416 whole entry, looked up): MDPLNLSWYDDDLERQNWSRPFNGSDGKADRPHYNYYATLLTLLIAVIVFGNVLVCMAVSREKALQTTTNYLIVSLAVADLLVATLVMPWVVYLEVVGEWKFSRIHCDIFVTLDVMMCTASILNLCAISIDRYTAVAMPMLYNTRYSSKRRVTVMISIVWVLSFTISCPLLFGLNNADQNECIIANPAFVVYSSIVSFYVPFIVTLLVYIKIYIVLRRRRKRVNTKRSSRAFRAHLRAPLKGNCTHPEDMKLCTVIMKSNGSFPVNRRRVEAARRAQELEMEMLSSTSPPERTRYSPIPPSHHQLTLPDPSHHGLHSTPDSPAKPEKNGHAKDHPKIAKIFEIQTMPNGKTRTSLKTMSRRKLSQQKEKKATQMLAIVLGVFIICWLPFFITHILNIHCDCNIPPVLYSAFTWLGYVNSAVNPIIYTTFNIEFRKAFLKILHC
Chain of Muscarinic acetylcholine receptor M1 (Homo sapiens) (P11229 whole entry, looked up): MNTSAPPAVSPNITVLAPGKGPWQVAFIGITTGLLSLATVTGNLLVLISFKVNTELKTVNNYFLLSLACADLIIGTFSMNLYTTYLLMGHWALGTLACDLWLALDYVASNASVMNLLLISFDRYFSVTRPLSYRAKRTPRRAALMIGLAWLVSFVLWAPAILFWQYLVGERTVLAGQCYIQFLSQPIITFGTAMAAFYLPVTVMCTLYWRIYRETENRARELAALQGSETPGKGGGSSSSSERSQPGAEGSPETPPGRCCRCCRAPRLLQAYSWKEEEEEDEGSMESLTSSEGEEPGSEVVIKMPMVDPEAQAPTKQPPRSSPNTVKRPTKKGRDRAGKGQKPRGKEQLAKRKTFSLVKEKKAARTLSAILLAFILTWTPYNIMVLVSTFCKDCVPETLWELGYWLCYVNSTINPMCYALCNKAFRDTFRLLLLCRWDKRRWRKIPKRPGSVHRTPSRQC
Chain of 5-hydroxytryptamine receptor 2A (Homo sapiens) (P28223 whole entry, looked up): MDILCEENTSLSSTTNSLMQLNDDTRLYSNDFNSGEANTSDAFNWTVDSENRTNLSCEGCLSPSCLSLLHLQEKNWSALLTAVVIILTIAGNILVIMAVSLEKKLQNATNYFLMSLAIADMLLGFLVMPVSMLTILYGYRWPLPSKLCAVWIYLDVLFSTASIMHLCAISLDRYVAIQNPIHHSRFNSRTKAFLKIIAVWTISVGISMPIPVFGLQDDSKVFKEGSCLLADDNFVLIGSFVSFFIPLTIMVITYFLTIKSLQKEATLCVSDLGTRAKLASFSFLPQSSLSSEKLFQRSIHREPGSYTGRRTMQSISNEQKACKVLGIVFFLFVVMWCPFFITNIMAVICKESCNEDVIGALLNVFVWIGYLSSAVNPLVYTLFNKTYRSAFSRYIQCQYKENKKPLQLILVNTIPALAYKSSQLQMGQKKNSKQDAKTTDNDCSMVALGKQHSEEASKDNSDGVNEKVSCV
Chain of Gonadotropin-releasing hormone receptor (Homo sapiens) (P30968 whole entry, looked up): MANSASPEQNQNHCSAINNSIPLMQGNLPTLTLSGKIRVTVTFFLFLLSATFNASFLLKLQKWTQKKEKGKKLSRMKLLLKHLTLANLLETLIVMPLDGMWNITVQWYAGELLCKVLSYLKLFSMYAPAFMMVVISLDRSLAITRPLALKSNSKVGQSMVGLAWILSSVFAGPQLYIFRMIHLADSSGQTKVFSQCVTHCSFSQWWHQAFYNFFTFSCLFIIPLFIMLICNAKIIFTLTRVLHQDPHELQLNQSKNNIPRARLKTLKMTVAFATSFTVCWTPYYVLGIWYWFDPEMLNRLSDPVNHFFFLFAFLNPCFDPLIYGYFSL
Chain of KiSS-1 receptor (Homo sapiens) (Q969F8 whole entry, looked up): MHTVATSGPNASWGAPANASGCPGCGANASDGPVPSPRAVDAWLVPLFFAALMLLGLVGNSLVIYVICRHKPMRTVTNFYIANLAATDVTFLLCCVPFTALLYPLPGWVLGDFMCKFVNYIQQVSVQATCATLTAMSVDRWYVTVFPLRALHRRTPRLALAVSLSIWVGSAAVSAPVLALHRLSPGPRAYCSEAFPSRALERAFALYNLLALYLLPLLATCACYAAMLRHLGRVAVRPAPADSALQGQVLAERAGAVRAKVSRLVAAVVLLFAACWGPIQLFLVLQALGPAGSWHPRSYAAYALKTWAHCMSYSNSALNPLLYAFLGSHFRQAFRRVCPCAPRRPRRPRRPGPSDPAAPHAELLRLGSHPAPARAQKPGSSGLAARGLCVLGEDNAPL

C=CC(C)(CCC=C(C)C)OC(=O)c1ccccc1N (stereo unspecified)
not listed: [18] | [19] | [20]
inactive: all other assays above

CC[C@H]1C[C@H]2[C@@H]3CCC4=CC(=O)CC[C@@H]4[C@H]3CC[C@]2(C)[C@H]1O
not listed: [5] | [6] | [9] | [10] | [13] | [14] | [20]
inactive: all other assays above

O=C1c2ccccc2C(=O)C1C(=O)C(c1ccccc1)c1ccccc1
not listed: [9] | [10] | [13] | [18] | [19]
inactive: all other assays above

COP(=S)(OC)Oc1cc(Cl)c(Br)cc1Cl
active: [6] 45.8 µM
not listed: [5] | [9] | [13] | [18]
inactive: all other assays above

COC(=O)C(C)Oc1ccc(Oc2ccc(Cl)cc2Cl)cc1 (stereo unspecified)
not listed: [9] | [11] | [18]
inactive: all other assays above

CCOC(=O)C(SP(=S)(OC)OC)c1ccccc1 (stereo unspecified)
not listed: [5] | [11] | [18]
inactive: all other assays above

Cn1[nH]nnc1=S
not listed: [5] | [9] | [15] | [18] | [19]
inactive: all other assays above

COP(=S)(OC)Oc1nc(Cl)c(Cl)cc1Cl
not listed: [5] | [11] | [13] | [14] | [18]
inactive: all other assays above

C#CC1(O)CCCCC1
not listed: [5] | [18] | [19]
inactive: all other assays above

Clc1cc(Cl)c(Cl)c(Cl)c1
not listed: [5] | [9] | [18] | [19]
inactive: all other assays above

Nc1cc2c3c(c1)C(c1ccccc1)=N[C@@H](NC(=O)c1cccnc1)C(=O)N3CC2
not listed: [5] | [9] | [13] | [14] | [18]
inactive: all other assays above

COc1cc(C[C@@H](C)N)c(OC)cc1C
active: [20] 0.0013 µM
not listed: [5] | [9] | [10] | [15] | [16] | [18] | [19]
inactive: all other assays above
